# PPARg SRC1 recr = PPARgamma-driven SRC-1 recruitment agonism. 200,000 compounds, 0.41% hits. PPARgamma-SRC-1 coactivator recruitment biochemical assay. P37231. activation, % at 8 µM; in the data active = activation above about 19%;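 note: 0% = DMSO and 100% = reference agonist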
# Target sequence (P37231 whole entry, looked up): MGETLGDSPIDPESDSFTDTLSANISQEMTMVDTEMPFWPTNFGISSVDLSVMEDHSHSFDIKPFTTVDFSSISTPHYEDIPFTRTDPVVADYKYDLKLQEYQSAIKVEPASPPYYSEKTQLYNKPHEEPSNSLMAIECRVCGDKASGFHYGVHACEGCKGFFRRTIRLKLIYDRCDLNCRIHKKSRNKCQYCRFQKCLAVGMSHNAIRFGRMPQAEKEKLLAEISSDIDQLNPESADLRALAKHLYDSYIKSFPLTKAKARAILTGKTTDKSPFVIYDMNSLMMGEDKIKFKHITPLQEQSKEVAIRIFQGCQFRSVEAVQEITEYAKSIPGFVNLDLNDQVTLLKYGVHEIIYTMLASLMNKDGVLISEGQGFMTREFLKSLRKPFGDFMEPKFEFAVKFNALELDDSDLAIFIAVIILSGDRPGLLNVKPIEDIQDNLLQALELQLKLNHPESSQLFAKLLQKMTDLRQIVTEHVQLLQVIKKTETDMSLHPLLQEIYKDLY
# SRC2 TRFRET art = counter-screen for PPARgamma SRC-2 recruitment agonists: TR-FRET artefact; hits give high values; TR-FRET ratio at 8 µM; 200,000 compounds, 0.4% hits; AID 1049
# SRC1 TRFRET art = counter-screen for PPARgamma SRC-1 recruitment agonists: TR-FRET artefact; TR-FRET ratio at 8 µM; 99,000 compounds, 0.34% hits; TR-FRET detection artefact counter-screen, emission ratio; hits give high values; in the data active = TR-FRET ratio above about 2300
# SRC3 TRFRET art = TR-FRET artefact, counter-screen to PPARgamma/SRC-3 agonist assay; 99,000 compounds, 0.39% hits; PPARgamma/SRC-3 format; hits give high values; TR-FRET ratio at 8 µM
# PPARg SRC-3 ag = agonists of human PPARgamma SRC-3 coactivator recruitment; 200,000 compounds, 0.26% hits; activation, % at 8 µM; biochemical PPARgamma/SRC-3 coactivator recruitment assay; P37231; in the data active = activation above about 23%;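 note: 0% = DMSO and 100% = reference agonist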
# PPARg SRC2 recr = agonists of SRC-2 recruitment by human PPARgamma; 200,000 compounds, 0.34% hits; AID 1032; P37231; activation, % at 8 µM; PPARgamma LBD-SRC-2 recruitment, biochemical; in the data active = activation above about 22%;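 note: 0% = vehicle and 100% = reference agonist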
# An asterisk follows results filed as active; . = no result given. A selection: hits, their analogues and other compounds. The true share with any hit is near 0.9%. Cut-off read from the data, not from the text of the source, unless noted: active = TR-FRET ratio above about 2000; inactive = the rest.
SMILES,PPARg SRC1 recr,SRC2 TRFRET art,SRC1 TRFRET art,SRC3 TRFRET art,PPARg SRC-3 ag,PPARg SRC2 recr
Cc1occc1C(=O)N/N=C/c1ccc(Br)s1,22*,1634,1992,1760,7,6
Cc1cc2cc(CN3C(=O)c4ccccc4C3=O)ccc2n1C,2,1840,2104,2708*,0,6
COC(=O)c1ccc(COC(=O)c2ccc(S(=O)(=O)N3CCC(C)CC3)cc2)o1,21*,1607,.,.,7,7
CCC(=O)N(Cc1ccco1)c1nc(C(=O)Nc2ccc(Cl)cc2)c(C)s1,14,1971*,2016,1762,3,19
O=C(NCc1ccco1)C1CCN(c2ccc(S(=O)(=O)N3CCOCC3)cc2[N+](=O)[O-])CC1,2,1472,1713,1662,-3,-1
O=C1c2cccc(OCC(=O)N3CCCc4ccccc43)c2CCN1Cc1ccccc1,24*,1628,1537,1467,-3,1
COc1ccc(NC(=O)COC(=O)c2cccc(S(=O)(=O)N(C)C)c2)cc1,24*,1513,2141,1754,2,-3
N#Cc1c(SCC(N)=O)nc2c(c1-c1ccc(OCc3ccccc3)cc1)CCCC2,63*,1578,.,.,71*,9
Cn1ncc([N+](=O)[O-])c1C(=O)N/N=C/c1ccc(F)cc1,21*,1691,1712,1850,4,8
CCOC(=O)C1(Cc2ccc(Cl)cc2)CCN(C(=O)c2ccoc2)CC1,14,1642,1754,1560,-2,9
CCc1cccc(C)c1NC(=O)CO/N=C(\N)CC(=O)NC1CCCCC1,5,1611,1584,1475,2,3
CCn1c(O)c(C=Nc2ccccc2)oc1=S,11,1976*,.,.,5,8
CNc1nc(-c2c[nH]c3ccccc23)cs1,5,1433,.,.,14,6
O=C(O)c1cn(C2CC2)c2cc(N3CCOCC3)c(F)cc2c1=O,-3,1517,.,.,-17,-1
Cc1ccc(NC(=O)C2CCCN(C(=O)c3ccc(Cl)cc3)C2)c(C)c1 (stereo not given),-2,1426,1654,1338,2,-8
CCN(c1ccccc1)S(=O)(=O)c1ccc(Cl)c(NC(=O)CSc2nnc(C)s2)c1,2,1431,1665,1564,9,8
COC(=O)c1ccc2c(c1)SC1=C(CCCC1=O)N2,12,2074*,.,.,17,13
O=C1c2ccccc2C(=O)N1Cc1ccc2c(c1)OCO2,-6,1414,.,.,-7,-6
Cc1sc(NC(=O)CSC2=NCCS2)nc1-c1ccccc1,-1,1486,.,.,7,3
COC(=O)c1ccc(C(=O)OC)c(NC(=O)c2cc3ccccc3o2)c1,24*,1501,.,.,-4,4
CN(C)c1ccc(-c2nc3ccccn3c2/N=C/c2ccc(Br)cc2)cc1,7,1437,1979,1827,-2,-3
O=C(c1ccc(Cl)cc1)c1cnc(-c2ccc(Cl)cc2)s1,8,1525,.,.,7,-3
O=C(Nc1nc(-c2ccc(S(=O)(=O)N3CCCC3)cc2)cs1)c1cccs1,5,1891,.,.,5,9
CC(=O)Nc1cccc(NC(=O)c2ccc(C)c([N+](=O)[O-])c2)c1,9,1815,2324*,1862,3,5
CC1=NNC(=O)C1CC(=O)N/N=C(\C)c1ccco1 (stereo not given),2,1775,2343*,1454,2,6
SMILES,PPARg SRC1 recr,SRC2 TRFRET art,SRC1 TRFRET art,SRC3 TRFRET art,PPARg SRC-3 ag,PPARg SRC2 recr
COc1ccc(C(=O)NCC(=O)N=Nc2c(O)n(Cc3ccccc3)c3ccccc23)cc1OC,1,2099*,2056,1814,6,34*
O=C(CSc1ccc(-c2nc3ccccc3[nH]2)cn1)Nc1ccc(S(=O)(=O)N2CCCC2)cc1,-1,1868,1936,2021,1,5
CC(C)CN(C(=O)CSc1nn(-c2ccc(Cl)cc2)c(=S)s1)C1CCS(=O)(=O)C1 (stereo not given),-5,1697,1871,1571,2,21
O=C1CC(C(=O)Nc2ccc(Cl)cc2[N+](=O)[O-])C2(CCCCC2)O1 (stereo not given),1,1562,1746,1697,0,10
Cc1cc(NC(=O)c2cc(-c3cccs3)nc3ccccc23)no1,5,1659,.,.,8,16
Cc1ccc2nc(SCC(=O)NCc3cccs3)c(C#N)cc2c1,42*,1428,.,.,-6,1
CC(C)NS(=O)(=O)c1ccc(CCC(=O)Nc2ccc3c(c2)OCO3)cc1,3,1444,.,.,-2,-2
CCOC(=O)C1C(=O)C=C(c2ccc([N+](=O)[O-])cc2)CC1c1ccccc1 (stereo not given),2,1385,.,.,3,1
O=C(Nc1cnccn1)c1cccc(C(F)(F)F)c1,0,2375*,.,.,2,65*
CSCCC(C(=O)OC1CCOC1=O)N1C(=O)c2ccccc2C1=O (stereo not given),0,1600,1554,1448,-4,1
CC(C)c1ccc(OCC(=O)NC(=S)Nc2ccc3c4c(cccc24)CC3)cc1,22*,1873,.,.,6,7
COC(=O)c1cc(Br)c(=O)n(-c2ccccn2)c1,6,1459,.,.,-8,-4
CC(C)c1ccccc1-n1c(SCC(=O)c2ccc3c(c2)NC(=O)CO3)nc2ccccc2c1=O,0,2160*,2916*,2760*,11,-1
COc1ccc(C)cc1-n1nnnc1SCC(=O)c1ccc2c(c1)OCCO2,-9,3766*,.,.,-1,6
CN1/C(=C\C(=O)COC(=O)CNC(=O)c2ccccc2F)C(C)(C)c2ccccc21,-1,1664,1741,1456,1,-4
CCOC(=O)c1c(C)[nH]c(C(=O)COC(=O)CNC(=O)c2ccc(Cl)cc2Cl)c1C,4,1631,1848,1666,3,-5
N#Cc1ccccc1NC(=O)c1ccccc1OCC(=O)Nc1ccc2c(c1)oc1ccccc12,3,2662*,.,.,5,13
COc1ccc(OC)c(/C=N\NC(=O)CC(=O)NCCc2ccccc2)c1,7,1584,2318*,1704,4,10
CCN(CC(=O)Nc1ccccc1OC)C(=O)COc1ccc2ccccc2c1,7,1695,1814,1726,0,2
Cc1c(N=Cc2nc3ccccc3n2C)c(=O)n(-c2ccccc2)n1C,7,1578,.,.,5,2
Cc1cc(C)n2nc(SCc3nnc(-c4ccccc4Br)o3)nc2n1,0,1570,1799,1424,3,-3
